This is part of a sample that, as a whole, favours compounds with a hit. Of some 83,000 tested, about 20% had one in any assay.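 Growth was measured after 48 h exposure to one concentration of compound in 96-well plates. Values under 10 count as active.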 Values without a mark were called inactive. Active and inactive are the calls of the source.

One test has as its system TK-10 renal. Description: NCI-60 one-dose screen, 48 h (100 = growth as untreated, 0 = no growth, -100 = all killed). Particulars: 10 µM unless noted.
In the case of `CC/C(=C(/c1ccc(Cl)cc1)c1ccc(OCCN2CCCC2)cc1)c1ccc(OC)cc1`, the growth was 76.9%.
Turning to `Nc1ncnc2c1N=C(c1ccc(Cl)cc1)CC(c1ccc3c(c1)OCO3)N2` (stereo not given), the growth is 111%.
Still for that read-out and setting: under `N=C(N)c1ccc(-c2ccc(-c3ccc(F)cc3)o2)o1` stands 49.9%.
On the same count and under the same terms, the same measure for `CCCCC(=O)c1ccco1`: 96%.
Take `C/C(=C(/c1ccc(Cl)cc1)c1ccc(OCCN2CCCC2)cc1)c1ccc(Cl)cc1`: the growth was 94.6%.
Still for that read-out and setting: the same measure for `COC(=O)c1c2c(c[n+]([O-])c1C)C(=O)C(NCc1ccccc1)=CC2=O`: 39%.
Take `Fc1ccc(-c2nn(-c3ccccc3)cc2-c2nc3ccccc3o2)cc1`: the growth is 126%.
Turning to `COc1ccc2c3c([nH]c2c1)C(=O)c1nc(C)ccc1C3=O`, the growth was 109%.
Turning to `CCN(C(=O)N1CCN(c2cc3c(cc2F)c(=O)c(C(=O)O)cn3C2CC2)CC1)c1nc(-c2ccc(Cl)cc2)cs1`, the growth is 28.4%.
Same read-out and setting: under `CCCNC(=O)Oc1ccc(/C(=C(/C)Cc2ccc(OC)cc2)c2ccc(OCCCN(C)C)cc2)cc1` stands 88.3%.
Regarding `CC(=O)OCc1nc(C#N)c(N(C)C)o1`, the growth is 84.1%.
The same measure, in the same setting: the same measure for `Cn1ccnc1C(=O)C(=O)Nc1ccc(CC(=O)Nc2ccccc2)cc1`: 116%.
The same measure, in the same setting: the same measure for `O=C(CN1C(=O)CCC1=O)Nc1ncc(Cc2ccc(F)cc2)s1`: 101%.
As for `CNc1nc(S(=O)c2ccc(C#N)cc2)nc2ccccc12` (stereo not given), the growth is 109%.
For the compound `Cn1c(-c2ccc(Br)cc2)c(O)c(=O)c2c(F)cccc21`, the growth is 42.4%.
Still for that read-out and setting: under `CCN(CC)CCCN1C(=O)c2c(c(C)c3c(oc4cc(O)ccc43)c2C)C1=O` stands 112%; under `Cn1ccc2c3c(ccc21)CC3=O`, 124%; under `O=C1N[C@@H]2NC(=[N+]3CCOCC3)N[C@@H]2N1`, 103%.
For the compound `CCCCCOc1ccc(C(=O)/C(Br)=C/C(=O)O)cc1`, the growth was 125%.
On the same count and under the same terms, under `O=C(/C=C/c1ccccc1)c1cccc(OCCCOc2cccc(C(=O)/C=C/c3ccccc3)c2)c1` stands 107%.
For `O=C(Cc1ccccc1)Nc1nc(O)c(/C=C2\C(=O)C=Cc3ccccc32)s1`, the growth is 150%.
Regarding `Nc1c(C(=O)Nc2ccncc2)sc2nc3c(cc12)CCCCCC3`, the growth was 90.2%.
Still for that read-out and setting: the same measure for `COc1ccc(C(=O)Nc2cccc(C3CC(=O)c4c(cc(OC)c(OC)c4OC)O3)c2)cc1` (stereo not given): 40.3%.
On the same count and under the same terms, the same measure for `O=C(c1cc2ccccc2o1)c1nn(-c2ccccc2)/c(=N/N=Cc2cn(-c3ccccc3)nc2-c2cc3ccccc3oc2=O)s1`: 107%; for `CCCCCCCCCCCCCCCCCCOc1ccccc1CC(=O)NCC[N+]1(C)CCCC1`: 25.9%; for `O=C(CSc1nc(-c2ccccc2)[nH]c1S(=O)(=O)c1ccccc1)NC1CC1`: 87.2%.
The same measure, in the same setting: the same measure for `CC(C)N1CCN(Cc2ccc3c(NNC(=O)c4ccccc4)nc4cc(F)ccc4n23)CC1`: 36.2%; for `O=S(=O)(NCCCNc1nccc(-c2c(-c3ccc(F)c(O)c3)nc3occn23)n1)c1ccccc1`: 122%.
Consider `COc1cc(-c2csc(NC(=O)c3cc(-n4cnc(C)c4)cc(C(F)(F)F)c3)n2)cc(OC)c1OC`, for which the growth is 85.6%.
On the same count and under the same terms, the same measure for `COc1cc2c(c(OC)c1OC)CCC(c1cccc(C(=O)Nc3cccc(Br)c3)c1)O2` (stereo not given): 78.7%; for `Cc1nn(-c2ccccc2)c(Oc2ccccn2)c1-c1nc2ccccc2s1`: 103%; for `CSc1nnc(-c2cnn3c2NC(c2ccccc2)C3)n1-c1ccc(C(F)(F)F)cc1` (stereo not given): 70.6%.
Consider `Cc1ccc(-c2cc(-c3ccc(Cl)cc3)nc(NC(=O)c3cccnc3)n2)cc1`, for which the growth was 115%.
Still for that read-out and setting: the same measure for `CC1=C(C(=O)OC(C)C)C(c2ccc3c(c2)OCO3)NC(=S)N1` (stereo not given): 98.1%; for `CCOC(=O)c1c2c(n3ccc(C)cc13)C(=O)c1ccccc1C2=O`: 103%.
The same measure, in the same setting: the same measure for `O=S(=O)(NCCNc1cc(-c2c(-c3cccc(O)c3)nc3sccn23)ccn1)c1ccc(C(F)(F)F)cc1`: 67.9%; for `Cc1nc2ncnc(Cl)c2[nH]1`: 94.4%.
Still for that read-out and setting: under `N#Cc1nn(-c2cc(=O)[nH]c3ccc(Cl)cc23)c(N)c1C#N` stands 105%; under `C#COc1cccc(Nc2ncnc3ncc(NC(=O)CCl)cc23)c1`, -24.2% [6.25 µM] (active); under `COC(=O)[C@]1(C)CCC[C@]2(C)[C@H]3C[C@H]4C(C(C)C)=C[C@]3(CC[C@H]21)[C@H]1[C@@H]4[C@@H](OCCC#N)CC[C@@H]1OCCC#N`, 46.2%.

For another test, the system named is ACHN renal. Described as above. Particulars: 10 µM unless noted.
`CC/C(=C(/c1ccc(Cl)cc1)c1ccc(OCCN2CCCC2)cc1)c1ccc(OC)cc1`: the growth is 78.6%.
For `Nc1ncnc2c1N=C(c1ccc(Cl)cc1)CC(c1ccc3c(c1)OCO3)N2` (stereo not given), the growth is 87.6%.
With `N=C(N)c1ccc(-c2ccc(-c3ccc(F)cc3)o2)o1`, the growth is 27.2%.
For `CCCCC(=O)c1ccco1`, the growth was 96.7%.
For the compound `C/C(=C(/c1ccc(Cl)cc1)c1ccc(OCCN2CCCC2)cc1)c1ccc(Cl)cc1`, the growth was 104%.
Still for that read-out and setting: the same measure for `COC(=O)c1c2c(c[n+]([O-])c1C)C(=O)C(NCc1ccccc1)=CC2=O`: -18.4% (active); for `Fc1ccc(-c2nn(-c3ccccc3)cc2-c2nc3ccccc3o2)cc1`: 53.9%; for `COc1ccc2c3c([nH]c2c1)C(=O)c1nc(C)ccc1C3=O`: 35%.
In the case of `CCN(C(=O)N1CCN(c2cc3c(cc2F)c(=O)c(C(=O)O)cn3C2CC2)CC1)c1nc(-c2ccc(Cl)cc2)cs1`, the growth was -12.2% (active).
Same read-out and setting: under `CCCNC(=O)Oc1ccc(/C(=C(/C)Cc2ccc(OC)cc2)c2ccc(OCCCN(C)C)cc2)cc1` stands 99.4%; under `CC(=O)OCc1nc(C#N)c(N(C)C)o1`, 98%; under `Cn1ccnc1C(=O)C(=O)Nc1ccc(CC(=O)Nc2ccccc2)cc1`, 107%.
On to `O=C(CN1C(=O)CCC1=O)Nc1ncc(Cc2ccc(F)cc2)s1`, for which the growth is 98.6%.
In the case of `CNc1nc(S(=O)c2ccc(C#N)cc2)nc2ccccc12` (stereo not given), the growth is 41.8%.
Still for that read-out and setting: under `Cn1c(-c2ccc(Br)cc2)c(O)c(=O)c2c(F)cccc21` stands 37%; under `CCN(CC)CCCN1C(=O)c2c(c(C)c3c(oc4cc(O)ccc43)c2C)C1=O`, 51.5%.
As to `Cn1ccc2c3c(ccc21)CC3=O`, the growth was 111%.
On the same count and under the same terms, under `O=C1N[C@@H]2NC(=[N+]3CCOCC3)N[C@@H]2N1` stands 104%.
The same measure, in the same setting: under `CCCCCOc1ccc(C(=O)/C(Br)=C/C(=O)O)cc1` stands 94.3%; under `O=C(/C=C/c1ccccc1)c1cccc(OCCCOc2cccc(C(=O)/C=C/c3ccccc3)c2)c1`, 102%.
In the case of `O=C(Cc1ccccc1)Nc1nc(O)c(/C=C2\C(=O)C=Cc3ccccc32)s1`, the growth was 101%.
As for `Nc1c(C(=O)Nc2ccncc2)sc2nc3c(cc12)CCCCCC3`, the growth was 108%.
Still for that read-out and setting: the same measure for `COc1ccc(C(=O)Nc2cccc(C3CC(=O)c4c(cc(OC)c(OC)c4OC)O3)c2)cc1` (stereo not given): 40.8%; for `O=C(c1cc2ccccc2o1)c1nn(-c2ccccc2)/c(=N/N=Cc2cn(-c3ccccc3)nc2-c2cc3ccccc3oc2=O)s1`: 102%; for `CCCCCCCCCCCCCCCCCCOc1ccccc1CC(=O)NCC[N+]1(C)CCCC1`: 95.8%.
On the same count and under the same terms, under `O=C(CSc1nc(-c2ccccc2)[nH]c1S(=O)(=O)c1ccccc1)NC1CC1` stands 104%; under `CC(C)N1CCN(Cc2ccc3c(NNC(=O)c4ccccc4)nc4cc(F)ccc4n23)CC1`, 10.8%.
Same read-out and setting: under `O=S(=O)(NCCCNc1nccc(-c2c(-c3ccc(F)c(O)c3)nc3occn23)n1)c1ccccc1` stands 70.1%; under `COc1cc(-c2csc(NC(=O)c3cc(-n4cnc(C)c4)cc(C(F)(F)F)c3)n2)cc(OC)c1OC`, 54.3%; under `COc1cc2c(c(OC)c1OC)CCC(c1cccc(C(=O)Nc3cccc(Br)c3)c1)O2` (stereo not given), 84.3%.
With `Cc1nn(-c2ccccc2)c(Oc2ccccn2)c1-c1nc2ccccc2s1`, the growth is 98.3%.
Still for that read-out and setting: the same measure for `CSc1nnc(-c2cnn3c2NC(c2ccccc2)C3)n1-c1ccc(C(F)(F)F)cc1` (stereo not given): 52.3%; for `Cc1ccc(-c2cc(-c3ccc(Cl)cc3)nc(NC(=O)c3cccnc3)n2)cc1`: 103%; for `CC1=C(C(=O)OC(C)C)C(c2ccc3c(c2)OCO3)NC(=S)N1` (stereo not given): 99.4%.
The same measure, in the same setting: under `CCOC(=O)c1c2c(n3ccc(C)cc13)C(=O)c1ccccc1C2=O` stands 96.4%; under `O=S(=O)(NCCNc1cc(-c2c(-c3cccc(O)c3)nc3sccn23)ccn1)c1ccc(C(F)(F)F)cc1`, 33.2%; under `Cc1nc2ncnc(Cl)c2[nH]1`, 109%.
Same read-out and setting: the same measure for `N#Cc1nn(-c2cc(=O)[nH]c3ccc(Cl)cc23)c(N)c1C#N`: 92.7%.
With `C#COc1cccc(Nc2ncnc3ncc(NC(=O)CCl)cc23)c1`, the growth was 7.63% [6.25 µM] (active).
For the compound `COC(=O)[C@]1(C)CCC[C@]2(C)[C@H]3C[C@H]4C(C(C)C)=C[C@]3(CC[C@H]21)[C@H]1[C@@H]4[C@@H](OCCC#N)CC[C@@H]1OCCC#N`, the growth was 39.2%.

Source of the values: PubChem BioAssay (NCI).
